Experimental data published in ChEMBL document CHEMBL1157539, “Thousands of chemical starting points for antimalarial lead identification” (Nature, 2010).

Experiments:
Type in all cases: functional
[1] = test system: Plasmodium falciparum; assay: GSK_TCMDC: Inhibition of Plasmodium falciparum 3D7 in whole red blood cells, using parasite LDH activity as an index of growth. Test compounds present at 2uM
[2] = test system: Plasmodium falciparum; assay: GSK_TCMDC: Inhibition of Plasmodium falciparum Dd2 in whole red blood cells, using parasite LDH activity as an index of growth. Test compounds present at 2uM
[3] = test system: HepG2; assay: GSK_TCMDC: Percent inhibition of human HepG2 cell line. Test compounds present at 10uM.

| SMILES | Inhibition [1] | Inhibition [2] | Inhibition [3] |
| --- | --- | --- | --- |
| COc1ccc2c(N/N=C/c3ccc([N+](=O)[O-])cc3)ccnc2c1 | 100% | 98% | 0% |
| Cl.O=C(Nc1cccc2ccccc12)N1CCc2cc3nccc(N4CCN5CCC[C@H]5C4)c3cc21 | 99% | 86% | 11% |
| Cc1cc(N[C@@H](Cc2ccccc2)C(=O)NCc2cccc(F)c2)nc(NCCc2cccs2)n1.O=C(O)C(F)(F)F | 99% | 22% | 9% |
| CC(C)Cn1c(Sc2ccc(C#N)c([N+](=O)[O-])c2)nnc1-c1ccccc1Cl | 93% | 46% | 18% |
| COc1cccc2[nH]c(NCCCNCc3cc(Br)cc(Br)c3)nc12 | 88% | 2% | 5% |
| CC(C)c1ccc(NC(=O)c2ccc(C(=O)NC3CCN(CC4CCCCC4)CC3)cc2)cc1.O=C(O)C(F)(F)F | 98% | 5% | 34% |
| COc1ccc(-c2cccc(NC(=O)c3cccc(C#N)c3)c2)cc1CN1CCCC1.O=C(O)C(F)(F)F | 98% | 32% | 28% |
| Nc1nc2c(ncn2OC[C@H](CO)OCP(=O)(O)O)c(=O)[nH]1 | 94% | 61% | 5% |
| Clc1ccc(OCc2ccccc2)c(-c2nc(-c3nc4ccc(Cl)cc4[nH]3)cs2)c1 | 99% | 60% | 0% |
| Cc1ccc(CNC(=O)c2cnc(N3CCN(c4ccncc4)CC3)c(Cl)c2)cc1.O=C(O)C(F)(F)F | 92% | 6% | 27% |
| COc1ccc(-c2ccc(NC(=O)c3ccc(C#N)cc3)cc2)cc1CN1CCNCC1.O=C(O)C(F)(F)F | 96% | 42% | 23% |
| O=C(O)C(F)(F)F.Oc1ccc(CCNc2nc(NCc3ccccc3-c3ccc(F)cc3)nc(N3CCNCC3)n2)cc1 | 92% | 24% | 15% |
| CCCCn1c(Sc2ccc(C#N)c([N+](=O)[O-])c2)nnc1-c1ccc(OC)cc1 | 93% | 61% | 12% |
| CCOC(=O)N1CCN(CCCNc2c3ccc(Cl)cc3nc3ccc(OC)cc23)CC1 | 100% | 100% | 52% |
| O=C(Cn1c(CCc2cccc(F)c2F)cc(=O)c2ccccc21)N(CCN1CCCC1)Cc1ccc(-c2ccc(C(F)(F)F)cc2)cc1.O=C(O)C(O)C(O)C(=O)O | 99% | 57% | 89% |
| O=C(/C=C/c1ccc(Cl)c(Cl)c1)NC1CCC(CN2CCC(c3cc4ccccc4[nH]3)CC2)CC1 (stereo not given) | 96% | 0% | 19% |
| CN(c1ccccc1C(=O)Nc1cc(Cl)ccc1Oc1ccccc1)S(=O)(=O)c1ccccc1 | 99% | 42% | 47% |
| Cc1noc(C)c1-c1cccc(CNCc2cccc(-c3ccc(-c4nc5cccc(C)c5[nH]4)s3)c2)c1.O=C(O)C(F)(F)F | 100% | 75% | 22% |
| CNC(=O)COC(=O)c1c2c(nc3ccccc13)C(=Cc1ccc3c(c1)OCO3)CCC2 | 83% | 36% | 7% |
| CCC[C@@H]([C@@H](CC(C)C)C(=O)N[C@@H](CCC/N=C(/N)NS(C)(=O)=O)C(=O)Nc1nccs1)N(O)C=O | 95% | 41% | 10% |

| SMILES | Inhibition [1] | Inhibition [2] | Inhibition [3] |
| --- | --- | --- | --- |
| O=C(/C=C/c1ccc(Cl)c(Cl)c1)NCCCCCCN1CCN(C(=O)Nc2ccc(Cl)c(Cl)c2)CC1 | 88% | 0% | 23% |
| Oc1ccc(Cl)cc1CN1CCCC(COC(c2ccc(F)cc2)c2ccc(F)cc2)C1 (stereo not given) | 98% | 100% | 20% |
| O=C(/C=C/c1ccc(Cl)c(Cl)c1)NCCCCCN1CCC(NC(=O)Nc2cccc(C(F)(F)F)c2)CC1 | 100% | 11% | 61% |
| COc1ccc(C=NN=c2cc(C)[nH]c3ccccc23)cc1OC | 91% | 8% | 19% |
| O=C(NCCN1CCOCC1)c1ccc(CNC(=O)c2ccc(O)c(-c3ccc(Cl)c(Cl)c3)c2)cc1 | 87% | 55% | 3% |
| CCCNC[C@@H](O)[C@H](Cc1ccccc1)NC(=O)c1cc2c3c(c1)c(CC)cn3CCS(=O)(=O)N2C | 97% | 98% | 0% |
| Cl.Oc1cc(-c2nc(C3(CNCc4ccc(Cl)cc4)CCCCC3)[nH]c2-c2ccncc2)ccc1Cl | 100% | 99% | 35% |
| O=C(NC1CCN(Cc2ccccc2)CC1)c1ccc(-c2nc3cc(Cl)c(F)cc3[nH]2)s1 | 100% | 99% | 28% |
| Fc1ccc2[nH]c3c(NCCCN4CCOCC4)ncnc3c2c1 | 98% | 2% | 14% |
| CCN(CC)S(=O)(=O)n1ncc2c3c(N)nc(N)nc3ccc21.Cl | 93% | 16% | 67% |
| Cc1cccc(CN2CCCN(Cc3ccc(C(=O)Nc4ccc(Cl)cc4)cc3)CC2)c1.O=C(O)C(F)(F)F | 92% | 17% | 54% |
| Cn1nc(C(F)(F)F)c(-c2ccc(F)cc2)c1NC(=O)Nc1ccc(F)cc1 | 100% | 99% | 5% |
| Cl.O=c1cc(NCCNCc2cccc(-c3ccccc3)c2)[nH]c2ccccc12 | 93% | 68% | 0% |
| N#Cc1ccc(-c2nc3c(N4CCCC4)cccc3n2CCNCc2ccccc2)cc1.O=C(O)C(F)(F)F | 100% | 99% | 2% |
| CCC[C@@H]([C@@H](Cc1ccc(C)s1)C(=O)N[C@@H](CNC(C)=O)C(=O)Nc1nccs1)N(O)C=O | 97% | 96% | 0% |
| O=C(NCCN1CCCCC1)N1CCCN(c2ncnc3cc(-c4ccccc4)sc23)CC1.O=C(O)C(F)(F)F | 89% | 80% | 2% |
| O=C(Nc1cccc(CN2CCN(C(=O)c3cccc(F)c3)CC2)c1)c1cccs1.O=C(O)C(F)(F)F | 95% | 95% | 17% |
| Oc1ccccc1N1CCN(c2ccc(-c3nc4ccccc4[nH]3)cn2)CC1 | 97% | 50% | 0% |
| CC(C)CCN1CCC(Oc2ccc(NC(=O)c3ccco3)cc2Cl)CC1.O=C(O)C(F)(F)F | 95% | 93% | 1% |
| Cc1c(CNCCCNc2cc(=O)c3ccccc3[nH]2)sc(/C=N/O)c1Br.Cl | 82% | 0% | 0% |

| SMILES | Inhibition [1] | Inhibition [2] | Inhibition [3] |
| --- | --- | --- | --- |
| CCCCN1CC[C@@H](CCC(O)c2cc(OCCC)nc3ccc(OC)cc23)[C@@H](CC)C1.O=C(O)C(=O)O (stereo not given in full) | 100% | 99% | 23% |
| CS(=O)(=O)Nc1cccc(-c2cnc3[nH]cc(-c4cccc(CN)c4)c3c2)c1 | 96% | 82% | 25% |
| O=C(Nc1cccc([N+](=O)[O-])c1)N(Cc1ccc(Cl)c(Cl)c1)C1CCNCC1 | 99% | 0% | 17% |
| CN1CCc2cc(I)c(O)cc2C1Cc1ccccc1Cl.Cl (stereo not given) | 98% | 96% | 0% |
| CC(C)C[C@@H](/C=N/N1CCOC1=O)NC(=O)[C@H](CC(C)C)NC(=O)c1ccc(F)cc1 | 85% | 72% | 1% |
| COc1cc2c(cc1OC)C(C(=O)Nc1ccc(C(F)(F)F)cc1)C(c1cccs1)N(C)C2=O (stereo not given) | 99% | 86% | 31% |
| Cc1cc(N2CCCN(C)CC2)nc(Nc2ccc(Br)cc2)n1 | 94% | 14% | 8% |
| CN(c1ccc2c(c1)nc(Nc1cc(C(C)(C)C)on1)n2C)c1ccnc(Nc2ccc(CS(C)(=O)=O)cc2)n1 | 89% | 13% | 77% |
| COc1cc(CNc2ncc(-c3ccsc3)c(-c3nccs3)n2)cc(OC)c1 | 86% | 82% | 3% |
| Cc1c(C(=O)N2CCc3cc4nccc(N5CCN6CCC[C@H]6C5)c4cc32)cnn1-c1ccc(C#N)cc1.Cl | 90% | 27% | 0% |
| CCC[C@@H]([C@@H](CC1CCCCC1)C(=O)N[C@H](C(=O)Nc1nccs1)C(C)(C)SCCNC(=O)OCC)N(O)C=O | 99% | 98% | 45% |
| Cc1cc(C(=O)CN2C(=O)NC(C)(c3cccc4ccccc34)C2=O)c(C)n1Cc1ccco1 (stereo not given) | 90% | 23% | 0% |
| CNC(=S)NCc1cnc2ccccn12 | 97% | 0% | 0% |
| Cc1[nH]c(C)c(-c2ccc(-c3ccc(C(F)(F)F)cc3C(F)(F)F)nc2)c(=O)c1Br | 97% | 97% | 30% |
| COc1ccc(O)c(C(=O)c2cnc3c(c2)c(-c2ccc(F)cc2)c(C#N)c(=O)n3C)c1 | 92% | 14% | 7% |
| CC(C)CNCc1ccc(-c2ccccc2CN(C(=O)NCCc2ccccc2)C2CCN(Cc3ccccc3)CC2)cc1.O=C(O)C(F)(F)F | 98% | 94% | 89% |
| O=C(O)C(F)(F)F.OCCN1CCN(Cc2cccc(-c3cccc(-c4nc5cc(F)ccc5[nH]4)c3)c2)CC1 | 100% | 99% | 41% |
| N#Cc1cccc(-c2nc(NCc3cccc(C(F)(F)F)c3)nn2-c2cccc(C(F)(F)F)c2)c1 | 94% | 88% | 12% |
| NCCNS(=O)(=O)c1ccc(-c2ccnc3[nH]c(-c4ccncc4)cc23)cc1.O=C(O)C(F)(F)F | 96% | 95% | 0% |
| NC(=O)NC(=O)C=Cc1ccco1 | 97% | 0% | 32% |
